# Measured values taken from PubChem BioAssay AID1159580 (chemical genetic matrix, 2015).
# Hit rate of the full screen: of about 5,500 compounds, about 2,000 (36%) were called active. About 18% were inconclusive and are not listed. The list shows a part of the results. Values without a mark were called inactive. No stated cut-off is given here; in the data, active means normalized growth mostly below about 0.91 (no sharp cut-off); inconclusive means no clear call, values can overlap the other calls; inactive means mostly above about 0.92.
# Test: chemical genetic growth profiling, strain panel (AID 1159580);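 further: tested at 20 µM; growth read once vehicle control cultures reached saturation at 30 °C; 1 = growth at the plate median or of vehicle wells; lower values mean less growth of the strain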
# Details: growth OD
smiles,measurement,setting,value
CC(=O)O[C@H]1CC[C@@]2(C)C(C[C@@H](OC(C)=O)[C@]3(C)C2CC[C@@]2(C)[C@H](c4ccoc4)OC(=O)[C@H]4O[C@]423)C1(C)C (stereo partly drawn),normalized growth,"S. cerevisiae deletion strains, locus YJL187C, strain SWE1, hits give low values",1
same,normalized growth,"S. cerevisiae deletion strains, locus YJR066W, strain TOR1, hits give low values",0.997
same,normalized growth,"S. cerevisiae deletion strains, locus YKL009W, strain mrt4, hits give low values",1.47 [resistant] (active)
same,normalized growth,"S. cerevisiae deletion strains, locus YKL068W, hits give low values",1
same,normalized growth,"S. cerevisiae deletion strains, locus YKL085W, strain MDH1 (second series), hits give low values",1.04
same,normalized growth,"S. cerevisiae deletion strains, locus YKL085W, strain MDH1, hits give low values",1.04
same,normalized growth,"S. cerevisiae deletion strains, locus YKL160W, strain elf1, hits give low values",1.02
same,normalized growth,"S. cerevisiae deletion strains, locus YKL190W, strain CNB1, hits give low values",1
same,normalized growth,"S. cerevisiae deletion strains, locus YKR001C, strain vps1, hits give low values",1
same,normalized growth,"S. cerevisiae deletion strains, locus YKR026C, strain gcn3, hits give low values",0.971
same,normalized growth,"S. cerevisiae deletion strains, locus YKR091W, strain srl3, hits give low values",0.991
same,normalized growth,"S. cerevisiae deletion strains, locus YLL001W, strain dnm1, hits give low values",0.988
same,normalized growth,"S. cerevisiae deletion strains, locus YLL026W, hits give low values",0.995
same,normalized growth,"S. cerevisiae deletion strains, locus YLL041C, strain sdh2, hits give low values",0.987
same,normalized growth,"S. cerevisiae deletion strains, locus YLR027C, strain aat2, hits give low values",1
same,normalized growth,"S. cerevisiae deletion strains, locus YLR039C, strain RIC1, hits give low values",1.01
same,normalized growth,"S. cerevisiae deletion strains, locus YLR058C, strain SHM2, hits give low values",1.01
same,normalized growth,"S. cerevisiae deletion strains, locus YLR102C, strain apc9, hits give low values",1.02
same,normalized growth,"S. cerevisiae deletion strains, locus YLR113W, strain HOG1, hits give low values",0.991
same,normalized growth,"S. cerevisiae deletion strains, locus YLR221C, strain rsa3, hits give low values",1.01
same,normalized growth,"S. cerevisiae deletion strains, locus YLR258W, strain gsy2, hits give low values",0.994
same,normalized growth,"S. cerevisiae deletion strains, locus YLR262C, strain YPT6 (second series), hits give low values",1.05
same,normalized growth,"S. cerevisiae deletion strains, locus YLR262C, strain YPT6, hits give low values",1.1
same,normalized growth,"S. cerevisiae deletion strains, locus YLR268W, strain sec22, hits give low values",0.999
same,normalized growth,"S. cerevisiae deletion strains, locus YLR320W, strain mms22, hits give low values",1.01
same,normalized growth,"S. cerevisiae deletion strains, locus YLR330W, strain CHS5, hits give low values",1.01
same,normalized growth,"S. cerevisiae deletion strains, locus YLR342W, strain FKS1, hits give low values",0.994
same,normalized growth,"S. cerevisiae deletion strains, locus YLR357W, strain rsc2, hits give low values",0.951
same,normalized growth,"S. cerevisiae deletion strains, locus YLR370C, strain arc18, hits give low values",0.996
same,normalized growth,"S. cerevisiae deletion strains, locus YLR371W, strain rom2, hits give low values",1.01
same,normalized growth,"S. cerevisiae deletion strains, locus YLR384C, strain iki3, hits give low values",1
same,normalized growth,"S. cerevisiae deletion strains, locus YLR418C, strain cdc73, hits give low values",1.06
same,normalized growth,"S. cerevisiae deletion strains, locus YML016C, strain PPZ1, hits give low values",1.02
same,normalized growth,"S. cerevisiae deletion strains, locus YML032C, strain rad52, hits give low values",1.01
same,normalized growth,"S. cerevisiae deletion strains, locus YML120C, strain ndi1, hits give low values",0.989
same,normalized growth,"S. cerevisiae deletion strains, locus YML124C, strain tub3, hits give low values",1.01
same,normalized growth,"S. cerevisiae deletion strains, locus YMR058W, strain fet3, hits give low values",1
same,normalized growth,"S. cerevisiae deletion strains, locus YMR078C, strain ctf18, hits give low values",1.02
same,normalized growth,"S. cerevisiae deletion strains, locus YMR125W, strain sto1, hits give low values",0.99
same,normalized growth,"S. cerevisiae deletion strains, locus YMR129W, hits give low values",0.996
same,normalized growth,"S. cerevisiae deletion strains, locus YMR205C, strain PFK2, hits give low values",0.968
same,normalized growth,"S. cerevisiae deletion strains, locus YMR223W, strain ubp8, hits give low values",1.03
same,normalized growth,"S. cerevisiae deletion strains, locus YMR231W, strain pep5, hits give low values",0.994
same,normalized growth,"S. cerevisiae deletion strains, locus YMR263W, strain SAP30, hits give low values",1.02
same,normalized growth,"S. cerevisiae deletion strains, locus YMR307W, strain GAS1, hits give low values",0.994
same,normalized growth,"S. cerevisiae deletion strains, locus YNL067W, strain RPL9B, hits give low values",1.05
same,normalized growth,"S. cerevisiae deletion strains, locus YNL071W, strain lat1, hits give low values",1
same,normalized growth,"S. cerevisiae deletion strains, locus YNL183C, strain NPR1, hits give low values",1
same,normalized growth,"S. cerevisiae deletion strains, locus YNL209W, strain ssb2, hits give low values",1
same,normalized growth,"S. cerevisiae deletion strains, locus YNL233W, strain BNI4, hits give low values",1.05
same,normalized growth,"S. cerevisiae deletion strains, locus YNL248C, strain rpa49, hits give low values",1.01
same,normalized growth,"S. cerevisiae deletion strains, locus YNL250W, strain rad50, hits give low values",1.05
same,normalized growth,"S. cerevisiae deletion strains, locus YNL271C, strain bni1, hits give low values",1.02
same,normalized growth,"S. cerevisiae deletion strains, locus YNL298W, strain CLA4, hits give low values",1.01
same,normalized growth,"S. cerevisiae deletion strains, locus YNL307C, strain MCK1, hits give low values",1.02
same,normalized growth,"S. cerevisiae deletion strains, locus YNL322C, strain KRE1 (second series), hits give low values",0.997
same,normalized growth,"S. cerevisiae deletion strains, locus YNR049C, strain mso1, hits give low values",0.985
same,normalized growth,"S. cerevisiae deletion strains, locus YNR052C, strain pop2, hits give low values",1.03
same,normalized growth,"S. cerevisiae deletion strains, locus YOL006C, strain TOP1, hits give low values",1.04
same,normalized growth,"S. cerevisiae deletion strains, locus YOL012C, strain htz1",0.707
same,normalized growth,"S. cerevisiae deletion strains, locus YOL147C, strain pex11, hits give low values",1.01
same,normalized growth,"S. cerevisiae deletion strains, locus YOR001W, strain rrp6, hits give low values",1.02
same,normalized growth,"S. cerevisiae deletion strains, locus YOR061W, strain CKA2, hits give low values",1
same,normalized growth,"S. cerevisiae deletion strains, locus YOR069W, strain VPS5, hits give low values",1.01
same,normalized growth,"S. cerevisiae deletion strains, locus YOR070C, strain gyp1, hits give low values",0.997
same,normalized growth,"S. cerevisiae deletion strains, locus YOR080W, strain dia2, hits give low values",0.996
same,normalized growth,"S. cerevisiae deletion strains, locus YOR083W, strain WHI5, hits give low values",1.03
same,normalized growth,"S. cerevisiae deletion strains, locus YOR106W, strain vam3, hits give low values",1.03
same,normalized growth,"S. cerevisiae deletion strains, locus YOR136W, strain idh2, hits give low values",1.02
same,normalized growth,"S. cerevisiae deletion strains, locus YOR144C, strain elg1, hits give low values",1.01
same,normalized growth,"S. cerevisiae deletion strains, locus YOR184W, strain ser1, hits give low values",1
same,normalized growth,"S. cerevisiae deletion strains, locus YOR231W, strain MKK1, hits give low values",1.02
same,normalized growth,"S. cerevisiae deletion strains, locus YOR265W, strain rbl2, hits give low values",1
same,normalized growth,"S. cerevisiae deletion strains, locus YOR270C, strain vph1, hits give low values",1.01
same,normalized growth,"S. cerevisiae deletion strains, locus YOR290C, strain snf2, hits give low values",0.942
same,normalized growth,"S. cerevisiae deletion strains, locus YOR316C, strain cot1, hits give low values",1.01
same,normalized growth,"S. cerevisiae deletion strains, locus YPL051W, strain arl3, hits give low values",1.03
same,normalized growth,"S. cerevisiae deletion strains, locus YPL078C, strain atp4, hits give low values",1.02
same,normalized growth,"S. cerevisiae deletion strains, locus YPL106C, strain sse1, hits give low values",0.981
same,normalized growth,"S. cerevisiae deletion strains, locus YPL240C, strain hsp82, hits give low values",1
same,normalized growth,"S. cerevisiae deletion strains, locus YPL241C, strain CIN2, hits give low values",1
same,normalized growth,"S. cerevisiae deletion strains, locus YPL256C, strain CLN2, hits give low values",1.05
same,normalized growth,"S. cerevisiae deletion strains, locus YPR119W, strain clb2, hits give low values",1.01
same,normalized growth,"S. cerevisiae deletion strains, locus YPR141C, strain kar3, hits give low values",1.02
same,normalized growth,"S. cerevisiae deletion strains, locus YPR163C, strain tif3, hits give low values",1.02
same,normalized growth,"S. cerevisiae deletion strains, locus YPR167C, strain met16, hits give low values",1.01
same,normalized growth,"S. cerevisiae deletion strains, strain wtn01, hits give low values",1.02
same,normalized growth,"S. cerevisiae strains, strain wild type, hits give low values",1.02
